# In PubChem BioAssay AID1159580 (chemical genetic matrix, 2015):
# “And” between values parts separate entries of the source, which are not always exact repeats. Equal values may be shown once. The campaign covered roughly 5,500 compounds. About 2,000 (36%) were called active. Another 18% or so got no clear call; they are omitted. The list shows a part of the results. Values without a mark were called inactive. No stated cut-off is given here; in the data, active means normalized growth mostly below about 0.91 (no sharp cut-off); inconclusive means no clear call, values can overlap the other calls; inactive means mostly above about 0.92.
# Experiment: chemical genetic growth profiling, strain panel (AID 1159580);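 further: tested at 20 µM; growth read once vehicle control cultures reached saturation at 30 °C; 1 = growth at the plate median or of vehicle wells; lower values mean less growth of the strain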
# Conditions: S. cerevisiae deletion strains, growth OD
smiles,measurement,setting,value
O=c1[nH]c2ccccc2n1C1CCN(CCCC(c2ccc(F)cc2)c2ccc(F)cc2)CC1,normalized growth,"locus YAL013W, strain DEP1, hits give low values",1.01 and 0.995
same,normalized growth,"locus YAL021C, strain ccr4, hits give low values",0.839 (active)
same,normalized growth,"locus YAL026C, strain drs2, hits give low values",0.948
same,normalized growth,"locus YAL030W, strain snc1, hits give low values",0.963
same,normalized growth,"locus YAL040C, strain CLN3, hits give low values",1.03
same,normalized growth,"locus YBL061C, strain skt5, hits give low values",0.967
same,normalized growth,"locus YBR009C, strain hhf1, hits give low values",0.875 (active)
same,normalized growth,"locus YBR021W, strain FUR4, hits give low values",0.969
same,normalized growth,"locus YBR023C, strain chs3, hits give low values",0.918
same,normalized growth,"locus YBR171W, strain sec66, hits give low values",1.03
same,normalized growth,"locus YBR229C, strain ROT2, hits give low values",0.948
same,normalized growth,"locus YBR231C, strain swc5, hits give low values",0.92
same,normalized growth,"locus YBR279W, strain paf1, hits give low values",0.953
same,normalized growth,"locus YCL011C, strain gbp2, hits give low values",0.93
same,normalized growth,"locus YCL016C, strain dcc1, hits give low values",0.95
same,normalized growth,"locus YCL029C, strain bik1, hits give low values",0.986
same,normalized growth,"locus YCL061C, strain MRC1 (second series), hits give low values",1.01
same,normalized growth,"locus YCL061C, strain MRC1, hits give low values",0.95
same,normalized growth,"locus YCL069W, strain vba3, hits give low values",1
same,normalized growth,"locus YCR088W, strain abp1, hits give low values",1
same,normalized growth,"locus YDL005C, strain med2, hits give low values",1.01
same,normalized growth,"locus YDL035C, strain GPR1, hits give low values",0.968
same,normalized growth,"locus YDL040C, strain nat1, hits give low values",1.01
same,normalized growth,"locus YDL074C, strain BRE1, hits give low values",0.904
same,normalized growth,"locus YDL101C, strain DUN1, hits give low values",0.978
same,normalized growth,"locus YDL134C, strain PPH21, hits give low values",0.972
same,normalized growth,"locus YDL185W, strain tfp1, hits give low values",0.997
same,normalized growth,"locus YDL192W, strain arf1, hits give low values",1
same,normalized growth,"locus YDR001C, strain nth1, hits give low values",1.02
same,normalized growth,"locus YDR069C, strain doa4, hits give low values",0.854 (active)
same,normalized growth,"locus YDR101C, strain arx1, hits give low values",1
same,normalized growth,"locus YDR137W, strain rgp1, hits give low values",1.26 [resistant] (active)
same,normalized growth,"locus YDR150W, strain NUM1, hits give low values",0.973
same,normalized growth,"locus YDR159W, strain sac3, hits give low values",0.92
same,normalized growth,"locus YDR162C, strain NBP2, hits give low values",0.975
same,normalized growth,"locus YDR195W, strain ref2",1.05
same,normalized growth,"locus YDR297W, strain sur2, hits give low values",0.959
same,normalized growth,"locus YDR318W, strain mcm21, hits give low values",0.975
same,normalized growth,"locus YDR334W, strain swr1, hits give low values",1.01
same,normalized growth,"locus YDR335W, strain msn5, hits give low values",0.959
same,normalized growth,"locus YDR363W, strain ESC2, hits give low values",0.989
same,normalized growth,"locus YDR388W, hits give low values",0.838 (active)
same,normalized growth,"locus YDR392W, strain spt3, hits give low values",0.646 (active)
same,normalized growth,"locus YDR502C, strain sam2, hits give low values",0.986
same,normalized growth,"locus YEL003W, strain gim4, hits give low values",0.944
same,normalized growth,"locus YEL037C, strain rad23, hits give low values",0.936
same,normalized growth,"locus YEL061C, strain CIN8 (second series), hits give low values",1.01
same,normalized growth,"locus YEL061C, strain CIN8, hits give low values",0.989
same,normalized growth,"locus YER015W, strain faa2, hits give low values",0.953
same,normalized growth,"locus YER016W, strain bim1, hits give low values",0.961
same,normalized growth,"locus YER110C, hits give low values",0.993
same,normalized growth,"locus YER111C, strain swi4, hits give low values",1.02
same,normalized growth,"locus YER155C, strain BEM2 (second series), hits give low values",0.707 (active)
same,normalized growth,"locus YER155C, strain BEM2, hits give low values",1.02
same,normalized growth,"locus YER167W, strain BCK2, hits give low values",0.99
same,normalized growth,"locus YFR010W, strain ubp6, hits give low values",0.878 (active)
same,normalized growth,"locus YGL078C, strain dbp3, hits give low values",0.994
same,normalized growth,"locus YGL086W, strain mad1, hits give low values",0.986
same,normalized growth,"locus YGL167C, strain pmr1, hits give low values",1.01
same,normalized growth,"locus YGL173C, strain kem1, hits give low values",0.936
same,normalized growth,"locus YGL227W, strain vid30, hits give low values",1.03
same,normalized growth,"locus YGL240W, strain doc1, hits give low values",0.916
same,normalized growth,"locus YGL248W, strain PDE1, hits give low values",0.979
same,normalized growth,"locus YGL253W, strain hxk2, hits give low values",0.938
same,normalized growth,"locus YGR078C, strain PAC10, hits give low values",0.967
same,normalized growth,"locus YGR135W, strain pre9, hits give low values",0.926
same,normalized growth,"locus YGR229C, strain SMI1, hits give low values",0.949
same,normalized growth,"locus YGR252W, strain gcn5, hits give low values",0.782
same,normalized growth,"locus YHR013C, strain ard1, hits give low values",1.02
same,normalized growth,"locus YHR027C, strain rpn1, hits give low values",0.927
same,normalized growth,"locus YHR030C, strain SLT2, hits give low values",0.995 and 0.973
same,normalized growth,"locus YHR079C, strain IRE1 (second series), hits give low values",0.994
same,normalized growth,"locus YHR079C, strain IRE1, hits give low values",0.942
same,normalized growth,"locus YHR094C, strain hxt1, hits give low values",0.995
same,normalized growth,"locus YHR129C, strain ARP1, hits give low values",0.987
same,normalized growth,"locus YHR142W, strain chs7, hits give low values",0.915
same,normalized growth,"locus YHR200W, strain rpn10, hits give low values",0.988
same,normalized growth,"locus YIL066C, strain RNR3, hits give low values",0.968
same,normalized growth,"locus YIL073C, strain SPO22, hits give low values",1.72 [resistant] (active)
same,normalized growth,"locus YIL125W, strain kgd1, hits give low values",0.995
same,normalized growth,"locus YIR030C, strain dcg1, hits give low values",1
same,normalized growth,"locus YJL092W, strain hpr5, hits give low values",0.936
same,normalized growth,"locus YJL095W, strain BCK1 (second series), hits give low values",0.973
same,normalized growth,"locus YJL095W, strain BCK1, hits give low values",1.01 and 0.96
same,normalized growth,"locus YJL115W, strain asf1, hits give low values",1.02
same,normalized growth,"locus YJL129C, strain trk1, hits give low values",0.885
same,normalized growth,"locus YJL134W, strain LCB3, hits give low values",0.993
same,normalized growth,"locus YJL154C, strain vps35, hits give low values",1.01
same,normalized growth,"locus YJL164C, strain tpk1, hits give low values",0.937
same,normalized growth,"locus YJL166W, strain qcr8, hits give low values",0.947
same,normalized growth,"locus YJL168C, strain set2, hits give low values",0.997
same,normalized growth,"locus YJL187C, strain SWE1 (second series), hits give low values",0.97
same,normalized growth,"locus YJR043C, strain POL32, hits give low values",0.996
same,normalized growth,"locus YJR066W, strain TOR1, hits give low values",0.93
